Consider 64 compounds from PubChem BioAssay AID778 (Sanford-Burnham Center for Chemical Genomics, 2007).

Screen size: about 96,000 compounds; about 20,000 (21%) were called active.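 How the source made its calls: active means CYP2C19 inhibition above a set limit at 5 µM in the primary screen (cut at about 50% in these data); inactive means the rest.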 Only a sample is shown.

In the test the target is Cytochrome P450 2C19 (Homo sapiens) (UniProt P33261). The test is described as follows: blockers of cytochrome P450 2C19 activity – biochemical, luminescence, ADME assay, primary screen (AID 778).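 Further: plate controls were negative control wells for no effect and 2.5 mM tranylcypromine positive control for full effect.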 To be noted: CYP2C19 Supersomes, luciferin-H EGE luminescence, 30 min; at 5 µM; hits give high values.
Cytochrome P450 2C19 (Homo sapiens), sequence (P33261 whole entry, looked up): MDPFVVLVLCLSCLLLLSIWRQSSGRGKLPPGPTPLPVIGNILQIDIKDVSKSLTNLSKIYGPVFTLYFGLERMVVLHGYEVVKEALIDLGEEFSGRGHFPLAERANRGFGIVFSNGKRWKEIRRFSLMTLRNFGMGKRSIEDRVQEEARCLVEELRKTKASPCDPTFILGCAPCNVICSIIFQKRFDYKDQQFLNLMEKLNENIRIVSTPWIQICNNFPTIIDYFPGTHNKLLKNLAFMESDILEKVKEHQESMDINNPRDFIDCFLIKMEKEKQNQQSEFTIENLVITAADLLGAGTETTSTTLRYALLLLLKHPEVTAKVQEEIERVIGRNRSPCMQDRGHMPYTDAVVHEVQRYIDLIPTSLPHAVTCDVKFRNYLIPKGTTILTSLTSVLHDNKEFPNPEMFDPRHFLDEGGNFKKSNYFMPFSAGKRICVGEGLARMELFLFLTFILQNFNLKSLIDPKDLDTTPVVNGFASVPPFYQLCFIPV
For the compound `CCOC(=O)n1c(SCC(=O)N(CC)CC)nc2ccccc21`, the inhibition is 2.8% (inactive).
The same measure for `CCCS(=O)(=O)Nc1c(C(=O)O)[nH]c2ccccc12`: 11.8% (inactive); for `Cn1c(=O)n(C)c2cc(C(=O)Nc3ccc4c(c3)OCO4)ccc21`: -13.9% (inactive).
As for `Cc1ccc(C(=O)N2CCCC2)c(F)c1F`, the figure is 9.6% (inactive).
On to `CC(C)C(c1nnnn1CCc1ccccc1)N1CCN(C(=O)c2ccco2)CC1` (centres undefined), for which the inhibition was 15.7% (inactive).
As to `COc1ccc(Nc2ncc(C(=O)N3CCN(c4ccccc4OC)CC3)c3ccccc23)cc1`, the inhibition was 51.6% (active).
As for `C=C(C)COc1ccc(-c2n[nH]c(C)c2-c2ccccc2)c(O)c1`, the figure is 33.7% (inactive); as for `C=CCn1c(C(C)NC(=O)CC)nc2ccccc21` (centres undefined), -3.9% (inactive); as for `Cc1ccc(C(=O)NC2CC(C)(C)NC(C)(C)C2)c(C)c1`, -14.1% (inactive).
As for `O=C(O)CSC(NC(=O)c1cccnc1)(C(F)(F)F)C(F)(F)F`, the figure is -13.3% (inactive); as for `COc1cccc(N2C(=O)CC(N3CCN(S(=O)(=O)c4ccccc4)CC3)C2=O)c1` (centres undefined), 1.5% (inactive).
As for `Cn1c(SCC(=O)Nc2cccc(O)c2)nnc1-c1ccc(S(=O)(=O)N2CCOCC2)cc1`, the figure is 2.3% (inactive); as for `COCCNC(=O)COc1ccc(C)c(C)c1`, -3.5% (inactive); as for `O=C(CCS(=O)(=O)Cc1ccccc1F)NCCCN1CCCCC1`, 22.6% (inactive).
With `COc1cccc(-n2cc(C(=O)O)c3ccccc3c2=O)c1`, the inhibition is 1.5% (inactive).
Turning to `c1ccc(-c2cc(-c3nnc4sc(-c5ccccn5)nn34)[nH]n2)cc1`, the inhibition is 10.4% (inactive).
For `Cn1c2ccccc2c2c(C(=O)N3CCN(c4ccc(F)cc4)CC3)cn(C3CCCC3)c(=O)c21`, the inhibition is 85.8% (active).
For `COc1ccc2[nH]c(C)c(CCN(Cc3cccs3)C(=S)Nc3ccccc3OC)c2c1`, the inhibition was 25.1% (inactive).
Regarding `COc1ccc2c(c1)CCc1c(C(=O)N3CCCC3)noc1-2`, the inhibition is 4.9% (inactive).
The same measure for `O=C(Cn1cc(/C=N/NC(=O)c2cccc(C(F)(F)F)c2)c2ccccc21)Nc1ccc(F)cc1`: 9.9% (inactive).
As for `Cc1cc(C)n(C(=O)c2ccc(C)c(S(=O)(=O)N3CCOCC3)c2)n1`, the figure is 68.7% (active); as for `O=c1c2ccccc2nc2n1C(CSc1ccc(Cl)cc1)CN2` (centres undefined), 18.3% (inactive); as for `CCOC(=O)C(=O)Nc1nc(-c2ccccc2)c(CC)s1`, 3.5% (inactive).
For `O=C(Nc1ccc(Br)c2cccnc12)c1ccc(Cn2cc([N+](=O)[O-])cn2)o1`, the inhibition is 20.2% (inactive).
As for `Cc1ccc(NC2=NC(c3ccccc3)n3c(nc(C)cc3=O)N2)cc1` (centres undefined), the figure is 42.1% (inactive); as for `N#Cc1cccc(NC(=O)CCC2CCCC2)c1`, 73.6% (active); as for `Cc1ccc(S(=O)(=O)N2CCCC2C(=O)NCc2ccco2)cc1` (centres undefined), 81.7% (active).
As for `CN(C)/C=C1\C=C(c2ccccc2)OC1=O`, the figure is -5.7% (inactive); as for `COc1ccc(OCC(=O)NNC(=O)c2ccc(-c3ccccc3)cc2)cc1`, -6% (inactive); as for `CSCCC(NC(=O)C1CCC(C)CC1)C(=O)NCc1ccco1` (centres undefined), 8.2% (inactive).
Take `Cc1nnc(NC(=O)CCCOc2ccccc2)s1`: the inhibition was 24.7% (inactive).
In the case of `Cc1ccccc1C(=O)NCCN=C1NS(=O)(=O)c2ccccc21`, the inhibition is 11.7% (inactive).
As for `O=C(CCn1c(SCC(=O)c2ccccc2)nc2ccccc2c1=O)NCc1ccc(F)cc1`, the figure is 60.5% (active).
As for `CCCn1nc2cc(C(=O)NCc3ccccc3)ccc2c1OCC`, the figure is 2.2% (inactive); as for `COc1ccccc1NC(=O)c1ccc2nc(N3C(=O)CCC3=O)sc2c1`, 13.6% (inactive); as for `COc1ccc(OC)c(C(=O)c2coc3ccc(OC)cc23)c1`, 89.7% (active).
The same measure for `CN1CCN(CC(O)COCc2ccc3c(c2)OCO3)CC1` (centres undefined): -20.9% (inactive); for `CCn1c(SCC(=O)Nc2cccc(F)c2)nnc1-c1cc2cc(Br)ccc2o1`: 7.3% (inactive).
Take `COc1ccc(-n2ncc3c(N4CCc5ccccc54)ncnc32)cc1`: the inhibition is -2.2% (inactive).
As for `COc1ccc(/C=C(/NC(=O)c2ccc(C)cc2)c2nc3ccccc3[nH]2)cc1OC`, the figure is 35.6% (inactive); as for `Cc1cc(C)nc(SCc2nnc(SCC(=O)OC3CCCCC3)o2)n1`, 32.2% (inactive).
Consider `CCOc1cc(-c2nc3cc(C)ccn3c2NCC2CCCO2)ccc1O` (centres undefined), for which the inhibition was 2.7% (inactive).
With `CCCCOc1ccc(Cl)cc1CSc1nncn1N`, the inhibition is 86.7% (active).
For `CCOc1ccc(CNC(=O)C2CC(=O)N(C3CCCC3)C2)cc1OC` (centres undefined), the inhibition was -8% (inactive).
The same measure for `CSCC[C@H](NC(=O)NCCc1ccc(F)cc1)C(=O)O`: 72.3% (active); for `COc1ccccc1N1CCN(CCCCOc2ccc(F)cc2)CC1`: 13.1% (inactive).
As for `Cc1ccc(-c2c3c(=O)n(C)c(=O)n(C)c3cn2-n2cnnc2)cc1`, the figure is -18.4% (inactive); as for `Cn1c(=O)c2c(SCC(=O)N3CCOCC3)nc(C3CC3)nc2n(C)c1=O`, 8.8% (inactive).
Consider `COc1ccc(Nc2cc(=O)oc3ccccc23)cc1`, for which the inhibition is 17.7% (inactive).
The same measure for `C=CCOC(=O)C1=C(C)OC(N)=C(C#N)C1c1ccc(F)cc1` (centres undefined): 75.2% (active); for `COCCNC(=O)CN(C(=O)CCC(=O)Nc1cc(C)on1)c1ccc(C)cc1C`: 11.8% (inactive); for `Cc1ccc(NC(=O)CS(=O)CC(=O)N(c2ccccc2)C(C)C(=O)NC2CCCC2)cc1` (centres undefined): 9.7% (inactive).
As for `Cc1nnc(NC(=O)Cn2c(=O)sc3ccccc32)s1`, the figure is 47.6% (inactive); as for `Cc1oc(CC(C)C)c(CN2CCCC2)c1C(=O)O`, -15.6% (inactive); as for `CC1(C)Cc2ccccc2-c2nc(CN3CCOCC3)[nH]c(=O)c21`, 9.2% (inactive).
As for `Cc1cccc(NC(=S)Nc2ccc(Br)cc2)c1`, the figure is 66.8% (active).
Consider `Cc1cc(NC(=O)COc2ccc(Cl)cc2Cl)n(CCC#N)n1`, for which the inhibition is 99.1% (active).
The same measure for `COC(=O)Nc1ncc(CN2C(=O)c3ccccc3C2=O)s1`: 8.1% (inactive).
In the case of `CC(=NC1CCN(Cc2ccccc2)CC1)c1c(O)[nH]c(=O)[nH]c1=O`, the inhibition was -7.4% (inactive).
With `COc1ccc(C(=O)Nc2ccc(S(=O)(=O)Nc3onc(C)c3C)cc2)cc1OC`, the inhibition was 15.5% (inactive).
As for `O=C(Nn1cc(C(=O)N2CCN(c3ccccc3F)CC2)c2ccccc2c1=O)c1cnccn1`, the figure is 9.8% (inactive); as for `COc1cccc(NC(=O)Cc2ccc(C)cc2)c1`, 57.1% (active).
The same measure for `Cc1cc(-c2cccs2)nc(-n2cccc2)n1`: 4.9% (inactive); for `CN(C)c1cc[n+](Cc2ccccc2)cc1`: -3.4% (inactive).
